Assay outcomes as filed in PubChem.
Only some compounds are listed: those with a hit (about 6.3% of all), similar ones and a draw of the others.
ATXN2 expr inh – Primary qHTS for Inhibitors of ATXN expression; Potency, µM (highest dose often 57 µM), for inactives: at the top dose activity change, negative = inhibition, hits mostly inhibitors; HEK-293 ATXN2-luciferase reporter, luminescence, 24 h; 360,000 tested, 0.72% active; note: % is set by controls: 0 for no effect and ±100 for the full control effect; nearly all actives have a fitted effect of over 55% in size
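ATXN2-luciferase reporter cells (luciferase flanked by upstream and downstream ATXN2 gene portions) were treated 24 h at 37 °C with compounds at up to 57 uM. SteadyGlo luminescence gave expression; GF-AFC fluorescence gave viability.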
VP16 counter – VP16 counterscreen qHTS for inhibitors of ROR gamma transcriptional activity; Drosophila S2 Gal4-VP16 UAS-luciferase, luminescence, 20 h; Potency, µM (top dose mostly 53.6 µM), for the others: at the highest dose activity, negative = inhibition, usual class: inhibitors; 310,000 tested, 3.5% active;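 note: Gal4-VP16 expression switched on by copper sulfate through the metallothionein promoter; % is set by controls: 0 for no effect and ±100 for the full control effect; nearly all actives have a fitted effect of over 50% in size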
ATXN viability – Viability Counterscreen for Primary qHTS for Inhibitors of ATXN expression; S2 cells (HEK-293 line with an ATXN2-luciferase reporter) viability, CellTiter-Fluor protease fluorescence, 24 h; Potency, µM (series often up to 56.7 µM), actives largely listed as cytotoxic; 400,000 tested, 0.49% active; AID 651635, 2014; note: nearly all actives have a fitted effect of over 40% in size
TGFb inhibitor – qHTS for Inhibitors of TGF-b; HepG2 CAGA-GFP TGF-b/SMAD3 reporter, GFP fluorescence, 18 h; TGF-beta stimulated, 500 pg/mL final; Potency, µM (titrated, usually from 46.1 µM), inactives show at the top dose activity, negative = inhibition, actives largely listed as inhibitors; 410,000 tested, 1.2% active; note: % is set by controls: 0 for no effect and ±100 for the full control effect; nearly all actives have a fitted effect of over 65% in size
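GFP signal (ex488/em500-530) from TGF-beta-stimulated HEPG2 CAGA-GFP cells, 500 pg/mL final, 18 h at 37 degrees C in DMEM plus 1% FBS, normalized to unstimulated and DMSO-stimulated controls.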
HepG2 tox – qHTS for Inhibitors of TGF-b: Cytotox Counterscreen; HepG2 CAGA-GFP viability, ATP luminescence, 18 h; 410,000 tested, 0.76% active; Potency, µM (titrated, usually from 46.1 µM), inactives show at the top dose activity change, negative = cytotoxicity, actives largely listed as cytotoxic
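HepG2 CAGA-GFP cells (1000/well, DMEM with 1% FBS) received compound, then TGF-beta at 500 pg/mL final, and were incubated 18 hours at 37 degrees C. Viability was read by CellTiter-Glo luminescence. Media-only wells were set as complete cell-killing and DMSO as no toxicity.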
RORg inh – qHTS for inhibitors of ROR gamma transcriptional activity; 310,000 tested, 5.4% active; AID 2551, 2010; Nuclear receptor ROR-gamma (Mus musculus), P51450; Potency, µM (top dose mostly 53.6 µM), for the others: top-dose activity change, negative = inhibition, usual class: inhibitors; Drosophila S2 Gal4-RORgamma UAS-luciferase reporter, 20 h; note: % is set by controls: 0 for no effect and ±100 for the full control effect; nearly all actives have a fitted effect of over 60% in size
Target sequence (P51450 whole entry, looked up, the tested form may be a part): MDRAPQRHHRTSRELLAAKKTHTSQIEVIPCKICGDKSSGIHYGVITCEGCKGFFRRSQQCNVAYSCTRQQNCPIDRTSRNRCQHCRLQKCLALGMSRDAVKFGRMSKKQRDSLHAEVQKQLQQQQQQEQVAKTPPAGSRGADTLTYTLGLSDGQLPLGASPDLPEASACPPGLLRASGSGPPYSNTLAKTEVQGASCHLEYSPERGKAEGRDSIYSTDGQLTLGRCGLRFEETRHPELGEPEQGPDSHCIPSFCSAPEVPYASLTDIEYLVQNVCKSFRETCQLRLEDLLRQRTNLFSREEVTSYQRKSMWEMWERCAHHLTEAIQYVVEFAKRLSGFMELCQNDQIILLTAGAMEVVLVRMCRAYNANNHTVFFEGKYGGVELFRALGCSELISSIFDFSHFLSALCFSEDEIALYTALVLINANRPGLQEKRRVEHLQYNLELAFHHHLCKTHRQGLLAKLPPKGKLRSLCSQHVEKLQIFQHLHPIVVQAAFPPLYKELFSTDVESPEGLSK
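Luciferase reporter read in Schneider cells carrying Gal4-RORγ (mouse) and UAS-Photinus luciferase; cells given compound 1 h before 700 uM copper sulfate induction, then incubated 20 h at ambient temperature.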
The depositor's hits bear a star; i = inactive; ? = inconclusive; . = not tested or not shown; [ ] = another dose, or the depositor's remark. Calls come from the whole dose curve; as a rule, active = well fitted curve in the direction sought with a large enough effect; inconclusive = small, poorly fitted or top-dose-only effect, or another doubt; inactive = no such curve, though single readings can be large; an effect the other way counts as inactive or inconclusive. Potency is the fitted concentration of half-maximal effect.

SMILES	ATXN2 expr inh	VP16 counter	ATXN viability	TGFb inhibitor	HepG2 tox	RORg inh
COc1ccc(NC(=O)c2ccc3c(=O)n(-c4ccc(OC)cc4OC)c(=S)[nH]c3c2)c(OC)c1	-13%	8.9µM*	i	0%	-33%	2.8µM*
COc1ccc(CCNC(=S)NC(=O)c2ccccc2)cc1C	-17%	?	i	-14%	-29%	10µM*
COc1cc(CNn2c(C)n[nH]c2=S)cc(Cl)c1OCc1ccccc1	-22%	-15%	i	-6%	-8%	7.9µM*
CC(C)n1cnc2c(NCc3ccccc3)cc(N[C@H](C)CO)cc21	1.1µM*	.	0.89µM*	?	0.63µM*	.
CN[C@@H]1[C@H](O[C@@H]2O[C@H](C)[C@@](O)(CO)[C@H]2O[C@H]2[C@H](O)[C@H](O)[C@H](N=C(N)N)[C@@H](O)[C@@H]2N=C(N)N)O[C@@H](CO)[C@H](O)[C@H]1O	.	0%	.	.	.	-16%
Oc1c(C(Nc2ccccn2)c2cccnc2)cc(Cl)c2cccnc12 (configuration not stated)	22µM*	4.5µM*	i	0%	-16%	4µM*
c1cc(CN2CCCNCCNCCCNCC2)ccc1CN1CCCNCCNCCCNCC1	6%	-18%	.	.	.	-26%
CCc1ccc(S(=O)(=O)/N=C2\C=C(Nc3ccc(C(=O)O)cc3)C(=O)c3ccccc32)cc1	?	?	?	16µM*	-109%	11µM*
C=CCNc1nc2c(c(=O)n(C)c(=O)n2C)n1Cc1ccc(F)cc1	-21%	7.1µM*	i	-43%	2%	?
COC(=O)C1=CO[C@@H](O)[C@@H]2C(CO)=CC[C@@H]12	-10%	.	.	.	.	.
N#Cc1ccc(S(=O)(=O)N2CCN(c3nc(-c4cccs4)nc4ccccc34)CC2)cc1	.	.	.	7%	11%	.
COc1cc(NC(=S)NC(=O)c2c(OC)cccc2OC)ccc1NC(=O)c1cccs1	-3%	-6%	?	-23%	-33%	?
CN1OC[C@@H]2CN(Cc3ccccc3)[C@H](c3cccc(-c4ccc(C#N)cc4)c3)C[C@@H]21	-16%	.	i	10µM*	-30%	.
CCC(C)Nc1nc2c(c(=O)n(C)c(=O)n2C)n1Cc1ccc(F)cc1 (configuration not stated)	7%	4%	i	?	-32%	13%
S=c1[nH]nc(-c2cc(-c3ccco3)[nH]n2)n1-c1cccc2ccccc12	?	-2%	i	?	-19%	24%
COc1cccc2cc(C(=O)Oc3ccccc3)c(=O)oc12	.	10µM*	i	6%	17%	?
Cc1ccc(C(O)(C(=O)NN(C(=O)c2ccccc2)c2ccccc2)c2ccc(C)cc2)cc1	1%	-15%	i	-3%	2%	13%
Cc1ccccc1S(=O)(=O)NC(=O)C1(C)CCN1C(=O)c1ccccc1CCc1ccccc1 (configuration not stated)	13%	.	i	-3%	-14%	.
S=c1[nH]cc(-c2ccc(Cl)cc2)n1Cc1ccccc1	41%	2.8µM*	i	-1%	-19%	2.5µM*
Cc1cc(C)nc(N(C#N)CN2C(=O)c3ccccc3S2(=O)=O)n1	2%	?	i	?	-2%	13µM*
Cc1ccc(NC(=S)NCC(O)c2ccccc2)c(C)c1 (configuration not stated)	12%	4%	i	-13%	5%	-78%
COc1ccc(Nc2ccnc3ccccc23)cc1	19%	-5%	i	-1%	-16%	7%
CC(=O)O[C@H]1C[C@@H]2CC[C@H]3[C@H]4C[C@H]([N+]5(C)CCCCC5)[C@@H](OC(C)=O)[C@@]4(C)CC[C@@H]3[C@@]2(C)C[C@H]1N1CCCCC1	0%	.	.	.	.	.
C=C(C)CNC(=S)Nc1cccc2cnccc12	-13%	-23%	i	?	9%	-18%
NNc1nc2cccnc2n(CCNc2ncc(C(F)(F)F)cc2Cl)c1=O	?	2%	.	-1%	2%	10µM*
SMILES	ATXN2 expr inh	VP16 counter	ATXN viability	TGFb inhibitor	HepG2 tox	RORg inh
O=[N+]([O-])c1ccc(O)c(/C=N\N=C2c3ccccc3-c3ccccc32)c1	22µM*	?	?	2.8µM*	-38%	-23%[10 µM]
CC(O)(COc1ccccc1)c1ccc2c(c1)CN(C/C=C/c1ccco1)CCO2 (configuration not stated)	.	.	i	.	.	.
COc1cc(/C=C2\SC(=S)N(NC(=O)c3cccnc3)C2=O)ccc1O	.	-3%	32µM*	-9%	-10%	-10%
CC(C)Cn1c(-c2ccc(Br)cc2)c[nH]c1=S	-30%	1.6µM*	i	?	-30%	0.63µM*
Cc1c(C(=O)NC(Cc2ccccc2)c2nc3ccccc3[nH]2)cccc1[N+](=O)[O-] (configuration not stated)	-11%	3%	i	-9%	-21%	-4%
C#Cc1cccc(C(=O)NCc2nc(-c3ccccc3NC(=O)C3CCCO3)oc2C)c1 (configuration not stated)	.	.	i	.	.	.
CCOc1ccc(NC(=O)CN2CCN(CC(=O)c3ccc(OC)c(OC)c3)CC2)cc1	-2%	5%	i	7%	-7%	2.5µM*
O=C(NCCc1nnc2n1CCN(Cc1ccccn1)CC2)c1ccc(F)cc1	.	.	i	.	.	.
Cc1c(C(=O)NCCC2CCCN2C)cnn1-c1nccc(-c2ccccc2F)n1 (configuration not stated)	.	.	i	.	.	.
Cc1ccc(SCC(=O)OCC(=O)N(CC(C)C)c2c(N)n(Cc3ccccc3)c(=O)[nH]c2=O)cc1C	-19%	.	i	18µM*	-156%	.
CCCNC(=O)N1[C@H](c2cccs2)[C@@H](C)C(=O)[C@@H](C)[C@@H]1c1cccs1	8%	.	i	-6%	0%	.
O=C1C=C(Nc2cccc3cccnc23)c2ccccc2C1=O	-14%[2.22 µM]	10µM*	14µM*	5µM*	3.5µM*	10µM*
